The record followed here is PubChem BioAssay AID720517 (National Center for Advancing Translational Sciences (NCATS), 2013).

Inconclusive results are not listed. Entries that show only a call come without a potency. Calls of active or inactive are those of the source. Calls come from the whole dose curve; as a rule, active = well fitted activation curve with a large enough effect; inconclusive = small, poorly fitted or top-dose-only effect; inactive = flat fitted curve, though single readings scatter.

The assay can be described thus: qHTS for Inhibitors of Cell Surface uPA Generation: FP59 Counterscreen for Cherry-picked Compounds. Particulars: FP59 anthrax toxin cytotoxicity counterscreen, cells; series mostly up to 115 µM. (In general: In qHTS, concentration-response curves come from the screen itself.)
For `O=C(O)CNS(=O)(=O)c1ccc2c(c1)Cc1cc(S(=O)(=O)NCC(=O)O)ccc1-2`, the Potency entry was “inactive”.
In the case of `COc1cc(CCC(=O)OCC(=O)Nc2ccc(C)cc2Br)cc(OC)c1OC`, the Potency entry was “inactive”.
Take `Cc1cc(SCc2ccc(Cl)cc2)nc(=O)[nH]1`: the Potency entry was “inactive”.
Take `O=[N+]([O-])c1cccc(-c2noc(-c3cccs3)n2)c1`: the Potency entry is “inactive”.
